The text below walks through data of PubChem BioAssay (NCI).

The experiment can be described thus: NCI Yeast Anticancer Drug Screen. Data for the bub3 strain (AID 167). The settings on record: S. cerevisiae bub3 mutant strain, hits give high values. How it is done: Growth inhibition of yeast strains with defined genetic alterations is measured as a screen for potential anti-cancer activity. Selected strains with alterations in DNA damage repair or cell cycle control were exposed to compounds and growth inhibition was measured relative to vehicle treated controls. The strain used in this assay is bub3

The mark [1] stands for this setting: at 5.0 µM (retest, dose inferred, filed as 0.5).
The mark [2] stands for this setting: at 50.0 µM (retest, dose inferred, filed as 5.0).

SMILES strings stand for the structures. About 79,000 compounds went through this panel and 15% of them were active in at least one assay; those are over-represented in the sample as a whole. Unmarked numbers belong to inactive results. Activity calls are given as the source filed them. Cut-off read from the data, not from the text of the source: active = growth inhibition above about 70%; inactive = the rest.

Take `BrCc1ccccc1C(c1ccccc1)c1ccccc1`: the growth inhibition is, setting by setting: (at 1.2 µM) 4%; (at 3.7 µM) 56%; under setting [1], 24%; (at 11.0 µM) 96% (active); (at 33.0 µM) 97% (active); under setting [2], 97% (active). Moreover, the growth inhibition is, setting by setting: (at 50.0 µM) 97.3% (active); (at 100.0 µM) 94% (active).
Turning to `COc1ccc(/C=C(\NC(=O)c2ccccc2)C(=O)NN(C)c2ccnc3cc(Cl)ccc23)cc1OC`, the growth inhibition reads like this: (at 1.2 µM) -4%; (at 3.7 µM) -4%; under setting [1], 9%; (at 11.0 µM) 22%; (at 33.0 µM) 32%; under setting [2], 49%. The growth inhibition was 90.2% (active) (at 50.0 µM) and 50% (at 100.0 µM).
Regarding `CN[C@@H]1C[C@H]2O[C@@](C)([C@@H]1OC)n1c3ccccc3c3c4c(c5c6ccccc6n2c5c31)C(=O)N[C@@H]4O`, the growth inhibition (at 1.2 µM) was -11%; the growth inhibition (at 3.7 µM) was -10%; the growth inhibition under setting [1] was 30%; the growth inhibition (at 11.0 µM) is 13%; the growth inhibition (at 33.0 µM) was 32%; the growth inhibition under setting [2] is 83% (active). Besides, the growth inhibition was 74.5% (active) (at 50.0 µM) and 74% (active) (at 100.0 µM).
For `COC(=O)c1cccc(C)c1C(=O)c1c(C)cc(C)cc1C`, the growth inhibition is, setting by setting: (at 1.2 µM) 0%; (at 3.7 µM) -2%; under setting [1], 9%; (at 11.0 µM) -3%; (at 33.0 µM) 4%; under setting [2], 22%. Also, the growth inhibition runs as follows: (at 50.0 µM) 16.8%; (at 100.0 µM) 62%.
`Cc1ccc(N=Nc2ccc(O)c(C)c2)cc1`: the growth inhibition is -6% (at 1.2 µM); -7% (at 3.7 µM); 2% under setting [1]; 95% (active) (at 11.0 µM); 97% (active) (at 33.0 µM); 95% (active) under setting [2]. The growth inhibition reads like this: (at 50.0 µM) 91.3% (active); (at 100.0 µM) 84% (active).
